# Inconclusive results are not listed. Active and inactive are the calls of the source. Calls follow the shape of the dose curve; as a rule, active = well fitted inhibition curve with a large enough effect; inconclusive = small, poorly fitted or top-dose-only effect; inactive = flat fitted curve, though single readings scatter.
# Target: Muscarinic acetylcholine receptor M1 (Rattus norvegicus) (UniProt P08482)
# Assay: Counterscreen Concentration-Response Assay for Antagonists of the Neuropeptide S Receptor: Muscarinic Receptor Calcium Signal Transduction.
# Conditions: CHO-M1 cells, carbachol-induced calcium fluorescence, FDSS; series mostly up to 20.2 µM; activity, negative = inhibition: at the top concentration
# Description: NIH Chemical Genomics Center [NCGC] NIH Molecular Libraries Probe Production centers Network [MLPCN] MLPCN Grant: X01-DA026210-01 Assay Submitter (PI): Heilig, Markus Alexander NCGC Assay Overview: Neuropeptide S receptor (NPSR), previously known as GPR154, is a recently de-orphanized G protein coupled receptor. Its endogenous ligand is the 20 amino acids peptide Neuropeptide S (NPS). […] NPS and its receptor are found in various tissues. Specifically they are highly expressed in brain areas that have been implicated in modulation of arousal, stress and anxiety. Central administration of NPS in mice produces an unusual profile of activity by inducing wakefulness and arousal, while at the same time suppressing anxiety. Therefore, NPSR may represent a novel drug target for the treatment of sleep and anxiety disorders. To identify NPSR antagonists, we developed a cell-based assay with transfected NPS receptor. NPS can stimulate the production of cAMP as well as release intracellular calcium in Chinese hamster ovary cells stably expressing NPS receptor. This change in intracellular calcium can be detected using a calcium indicator dye on a calcium imaging plate reader system (FDSS). To validate the specific action of compounds on the NPS receptor, a counterscreen was developed that tests compounds' antagonism of M1 muscarinic receptor stimulation by carbachol. The protein, gene and taxonomy linked to this assay refer to Rattus norvegicus, but Chinese Hamster ovary cells were actually used.
# NCGC Assay Protocol Summary: A Chinese hamster ovary (CHO) cell line stably expressing muscarinic acetylcholine M1 receptor (CHO-M1) was obtained from ATCC and maintained in F-12 Kaighn's media (Invitrogen, Carlsbad, CA, 21127) supplemented with 10 % FBS, 100 units/ml penicillin, 100 ug/ml streptomycin and 250 ug/ml geneticin at 37C, 5% CO2 in a humidified atmosphere. Before the assay, aliquots of cells were frozen and stored at -135C. The assay was performed on a FDSS-7000 kinetic plate reader in 1536-well format. The maximums of kinetic fluorescence responses were converted into text files using the instrument's software data export utility. […] AC50 values were determined from concentration-response data modeled with the standard Hill equation. CHO-M1 1536-well FDSS assay protocol: (1) Frozen CHO-M1 cells were thaw, washed once with fresh media and resuspended in F-12 Kaighn's media supplemented with 10 % FBS, 100 units/ml penicillin and 100 ug/ml streptomycin. Cells were plated at 3 ul/well (1200 cells) to black, clear-bottom, tissue-culture treated 1536-well plates, and then cultured at 37C, 5 % CO2 for 16 to 30 hours. (2) Add 3 ul of calcium dye (from High Performance PBX Calcium Assay Kit, BD Biosciences). The calcium dye was prepared according to the manufactory's instruction. (3) Incubation at 37C, 5 % CO2 for 60 min. (4) Add 23 nl/well of compound in DMSO solution. The final titration for each compound was between 0.6 nM and 46 uM. (5) Load plates to FDSS-7000. The following steps were performed on FDSS-7000. (6) Record fluorescent background (Ex 480 nm, Em 520-560 nm) for 10 s. (7) Add 2 ul of stimulation reagent (1X HBSS buffer, 0.1% BSA, 60 nM carbachol). Record antagonist response (Ex 480 nm, Em 520-560 nm) for 180 s. Keywords: MLSMR, MLPCN, NIH Roadmap, qHTS, NCGC, NPS, Neuropeptide S Antagonists
Compound,"activity, negative = inhibition",Potency
CCC(C)(C)NC(=O)Cc1ccc(C)cc1,4.41% (inactive),–
c1cncc(-c2nc(-c3ccco3)cs2)c1,3.25% (inactive),–
CCN(CC)S(=O)(=O)c1ccc2c(c1)nc(SC(C)C(N)=O)n2-c1ccc(OC)cc1 (configuration not stated),-10.2% (inactive),–
O=C(O)c1cccc(Nc2ncnc3ccccc23)c1,-12.1% (inactive),–
O=C(N1CCOCC1)C1(c2ccc(Cl)cc2)CCCC1,15.5% (inactive),–
O=C(O)C1CCN(c2nc(-c3ccccc3)nc3c2oc2ccccc23)CC1,-11.1% (inactive),–
COc1ccc(N=C2S/C(=C\c3ccc(N4CCOCC4)o3)C(=O)N2CCc2c[nH]c3ccccc23)cc1,–,5.01 µM (active)
O=c1cc(-c2c(F)c(F)c(F)c(F)c2F)oc2c(F)c(F)c(F)c(F)c12,–,5.01 µM (active)
COc1ccc(N(CC(=O)Nc2cccc(SC)c2)S(C)(=O)=O)cc1Cl,7.48% (inactive),–
Cc1ccc(-c2nnn(CC(=O)Nc3ccccc3-c3ccccc3)n2)c(-n2cnnn2)c1,6.88% (inactive),–
CC(=O)c1cc(NC(=O)c2ccccc2)c(=O)oc1/C=C/N(C)C,-17.1% (inactive),–
Cc1ccc(/C=C2\SC(=S)N(CC(=O)Nc3ncc(Cc4ccccc4Cl)s3)C2=O)cc1,-5.69% (inactive),–
CN(C)c1ccc(N=Cc2ccco2)cc1,3.92% (inactive),–
Cc1cc(OCC(=O)c2ccc(Br)cc2)ccc1N1C(=O)CCC1=O,-0.282% (inactive),–
CN(C)c1ccc(N2CN=C3SCC(=O)N3C2)cc1,-3.33% (inactive),–
N#Cc1cnn(-c2ncnc3sc4c(c23)CCCC4)c1N,9.92% (inactive),–
Nc1ccc(-c2nc3c(Cl)cc(N)cc3[nH]2)cc1,-5.43% (inactive),–
COc1ccc(C2c3c(ncn(CCN4CCOCC4)c3=N)Oc3ccc4ccccc4c32)cc1OC (configuration not stated),17.8% (inactive),–
O=C(NCCCN1CCOCC1)c1cc2c(=O)[nH]c3ccccc3c2s1,4.61% (inactive),–
O=C(Nc1nccs1)C1CCCN1S(=O)(=O)c1ccc(Cl)cc1 (configuration not stated),14.5% (inactive),–
Cc1ccc2nc3ccc(N4CCCCCCC4)nn3c(=O)c2c1,3.52% (inactive),–
COc1ccc(-c2cc(N)n(S(=O)(=O)c3c(F)c(F)c(F)c(F)c3F)n2)cc1OC,–,11.2 µM (active)
Cc1ccc(Cn2cc(SCC(=O)Nc3nccs3)c3ccccc32)cc1,-0.635% (inactive),–
COc1ccc(NC(=O)/C(Cl)=C(/Cl)S(=O)Cc2ccc(C)cc2)cn1 (configuration not stated),–,10 µM (active)
CC(=O)n1nc2nc(C)cc(C)c2c1N,-5.44% (inactive),–
Cc1nn(C(=O)c2cccs2)c(N)c1-c1ccccc1,5.89% (inactive),–
c1ccc(N2CCN(Cc3ccnc4ccccc34)CC2)cc1,12.5% (inactive),–

# — PubChem BioAssay AID1492 (National Center for Advancing Translational Sciences (NCATS), 2009)
